Assay outcomes deposited in PubChem by several laboratories.
This is a sample that favours compounds with a hit; in the whole collection about 4.2% have one here.
DAX1 StAR inh: blocks DAX1 repression of SF-1 activated StAR promoter; HEK293T StAR-luciferase reporter, SF-1/DAX-1 repression relief; 1.1% of 370,000 active; inhibition, % at 6.8 µM;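 active means inhibition above the mean over all tested compounds plus 3 SD, cut at about 3.6% in these data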;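 further: 0% = DAX-1 cells with DMSO and 100% = cells lacking DAX-1 with DMSO; higher inhibition means more luminescence from relief of DAX-1 repression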
esBAF inh: inhibitors of esBAF chromatin remodeling in mouse ES cells; Bmi1-luciferase knock-in reporter, 24 h; 100% = twice the neutral-well signal; 2% of 350,000 active; reporter increase, % at 12.5 µM; in the data active means activation above about 40%;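 further: 0% = median of the plate's neutral control wells and 100% = double that signal; a rise in the Bmi1 reporter signal indicates esBAF inhibition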
ssDAF12 agonist: S. stercoralis DAF-12 activation, primary screen; 1% of 370,000 active; HEK293 ssDAF-12/GRIP1 lit1-tk-luc reporter, luminescence; % of 3 µM dafachronic acid response; activation, % at 6.8 µM;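 active means activation above the mean over all tested compounds plus 3 SD, cut at about 0.9% in these data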;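 further: 0% = DMSO-only wells and 100% = 3 µM delta7-dafachronic acid wells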
hcDAF12 agonist: activators of H. contortus DAF-12 nuclear receptor. 1.4% of 370,000 active. activation, % at 6.8 µM. HEK293 hcDAF-12 lit1-tk-luc reporter, luminescence; 0% DMSO, 100% Δ7-dafachronic acid;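 active means activation above the mean of all tested compounds plus 3 SD, cut at about 5.5% in these data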;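 further: 100% = response to 3 µM Δ7-dafachronic acid high control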
hgDAF12 agonist: activates the H. glycines DAF-12 receptor ligand-binding domain; HEK293 GAL4-hgDAF12 UAS-luciferase reporter, agonist luminescence; normalized to butyrate control; activation, % at 6.8 µM; 1.8% of 370,000 active;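 active means activation above a cutoff set at the mean of all screened compounds plus 3 SD, cut at about 10% in these data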;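 further: 0% = DMSO wells and 100% = sodium butyrate wells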
Wnt bcat act: activates Wnt/beta-catenin signaling in a reporter cell assay; activator, plate reader; activation, % at 9.35 µM; 1.2% of 300,000 active; in the data active means activation above about 30%, passing the limit was not always enough;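 further: 0% = neutral control wells and 100% = positive control wells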
Numbers without * were called inactive; . = no result shown.

SMILES	DAX1 StAR inh	esBAF inh	ssDAF12 agonist	hcDAF12 agonist	hgDAF12 agonist	Wnt bcat act
Cc1cc(NC(=O)Cn2nnc(-c3ccccc3NC(=O)c3ccccc3F)n2)no1	0	-5	1.4*	-1	2	-3
O=C(NC(=S)Nc1ccc(NC(=O)c2cccs2)cc1)c1ccco1	0	9	-2	-4	2	1
O=C(O)Cn1c2c(c3ccccc31)CSc1ccc(Cl)cc1-2	0	2	1	7.5*	1	-1
O=C(Nc1nccs1)c1ccc(COc2ccccc2)o1	2	52*	0	2	11*	0
CN1[C@@H]2c3ccc(-c4cccc(F)c4)c(=O)n3C[C@@H]2[C@@H](CO)[C@@H]1C(=O)NC1CCCCC1	.	2	.	.	.	.
Cc1ccc(C(=O)NCCC(=O)N2CCCC2)cc1	1	9	1	5	13*	11
C[C@H](CO)N1C[C@H](C)[C@H](CN(C)Cc2ccc(Cl)c(Cl)c2)Oc2ccc(NC(=O)CCCCCC(=O)Nc3ccccc3N)cc2CC1=O	.	-19	.	.	.	.
CN(c1ccc(O)cc1)S(=O)(=O)c1ccc2ccccc2c1	0	58*	-1	-4	0	0
O=C(Nc1ccc2c(c1)OCO2)c1cccc(Cl)c1	2	64*	0	0	9	-1
Cc1ccc(C(=O)Nc2nnc(COc3ccccc3)s2)cc1	0	.	-2	-1	-2	0
Brc1c(CSc2nc3ccccc3o2)nc2ncccn12	1	22	-1	0	6	49*
C[C@@H]1CN([C@@H](C)CO)S(=O)(=O)c2ccc(-c3cccc(C(=O)N(C)C)c3)cc2O[C@@H]1CN(C)C(=O)Cc1ccccn1	.	0	.	.	.	.
CC(O)(c1cccnc1)c1nc(-c2ccc3ccccc3c2)cs1 (stereo unspecified)	-3	57*	-1	-2	2	-3
CCOC(=O)N(C)C[C@H]1OCc2ccccc2-c2ccccc2C(=O)N([C@@H](C)CO)C[C@H]1C	.	-2	.	.	.	.
CCCC(=O)Nc1nnc(-c2ccco2)s1	1	22	-1	2	3	3
COc1ccc(C(=O)NNC(=S)NC(=O)c2ccc(OC)cc2)cc1	-1	14	-1	0	3	0
CCSc1nc(-c2ccccc2)c(C#N)c(=O)[nH]1	1	-4	-1	-1	0	-4
O=C(NC[C@H]1[C@H](c2ccccc2)[C@@H](CO)N1C(=O)C1CC1)NC1CCCC1	.	-11	.	.	.	.
OCC#CCSc1nnc(-c2cccc3ccccc23)o1	0	5	-1	-2	1	4
CCCCCCC1(C)NC(=S)N(c2ccccc2)N1 (stereo unspecified)	0	.	5.7*	1	1	-1
COc1ccc(C(=O)Nc2sc3c(c2C#N)CCN(C(C)=O)C3)cc1	-3	-8	-1	-2	1	2
C[C@@H]1CN([C@H](C)CO)C(=O)c2cc(C#Cc3ccccc3F)cnc2O[C@@H]1CN(C)C(=O)c1ccc2c(c1)OCO2	.	3	.	.	.	.
CN(C)S(=O)(=O)c1cccc(NC(=O)c2cncc(Br)c2)c1	0	10	-2	0	1	-3
O=C(Nc1cc(Oc2ccc(Cl)cc2)cc([N+](=O)[O-])c1)c1ccco1	0	-5	-1	5.6*	-2	3
Cn1c(-c2ccc(C(C)(C)C)cc2)n[nH]c1=S	0	50*	-1	0	2	.
SMILES	DAX1 StAR inh	esBAF inh	ssDAF12 agonist	hcDAF12 agonist	hgDAF12 agonist	Wnt bcat act
Cc1c(C(=O)Nc2cccc3cccnc23)oc2ccccc12	1	34	-1	1	1	.
C[C@@H]1CN([C@@H](C)CO)C(=O)c2cc(NC(=O)NC3CCCCC3)ccc2O[C@@H](C)CCCCO[C@H]1CN(C)C(=O)CCC(F)(F)F	.	4	.	.	.	.
CC(=O)Nc1cc2c(cc1Cl)-c1ccccc1C2	3	52*	0	4	9	0
C[C@@H]1CN([C@H](C)CO)C(=O)c2cc(NC(=O)CCC(F)(F)F)ccc2O[C@@H]1CN(C)S(=O)(=O)c1cccs1	.	-2	.	.	.	.
O=C(O)C[C@@H]1C[C@H]2c3cc(NC(=O)NC4CCCC4)ccc3O[C@H]2[C@@H](CO)O1	.	4	.	.	.	.
COc1cccc2cc(C(=O)OCC(=O)NC3CCCC(C)C3C)c(=O)oc12 (stereo unspecified)	1	64*	0	5	10	-4
COc1cc(NC(=O)c2csc3c2CCCC3)ncn1	3	56	0	0	12*	18
Cc1ccc(C(=O)Nc2nnc(COCCO)s2)cc1	2	50*	1.0*	6.0*	10	0
O=C(Nc1sc(-c2ccccc2)cc1C(=O)O)c1ccccc1	3	.	-1	3	10	34*
Cc1noc(C)c1NC(=O)N(C)C[C@H]1Oc2ccc(NC(=O)Nc3cccc4ccccc34)cc2C(=O)N([C@@H](C)CO)C[C@H]1C	.	3	.	.	.	.
O=C(Cc1csc(Nc2nc(=S)[nH]c3ccccc23)n1)NCc1cccc(Cl)c1	-1	7	1	6.5*	0	.
Cc1ccc(S(=O)(=O)Nc2cccc3c2O[C@@H](CN(C)C(=O)Nc2ccc4c(c2)OCO4)[C@H](C)CN([C@H](C)CO)C3=O)cc1	.	28	.	.	.	.
Cc1ccc(NC(=O)C(C)N2C(=O)c3ccccc3S2(=O)=O)cc1Cl (stereo unspecified)	2	.	-1	2	0	-2
COc1ccc(-c2nc3c4ccccc4ccn3c2Cc2ccsc2)cc1OC	0	20	1	6.4*	10	-1
Cc1ccc(CNC(=O)Nc2ccccc2)cc1	2	46*	0	4	5	21
COCc1cc(C)nc(SCC(=O)Nc2ccc3[nH]c(=O)[nH]c3c2)c1C#N	1	-7	-1	-2	1	-4
COc1cc(SC)ccc1C(=O)NC1CCCc2ccccc21 (stereo unspecified)	-1	1	-1	-2	-2	-2
O=Cc1ccc(OCc2ccccn2)cc1	0	12	-1	1	11*	12
CC(C)C#Cc1cnc2c(c1)C(=O)N([C@H](C)CO)C[C@@H](C)[C@@H](CN(C)C(=O)Nc1ccccc1)O2	.	4	.	.	.	.
Cc1cc(N2CCN(C(=O)c3ccco3)CC2)n2ncc(-c3ccccc3)c2n1	1	50*	-1	2	4	0
COc1ccc(C2=NNC(=O)C2(C)Br)cc1 (stereo unspecified)	-2	.	-1	-1	-5	51*
CN1C(=O)c2cc(NC(=O)C3CCCC3)ccc2OC[C@H]2O[C@H](CC(=O)NCC(F)(F)F)CC[C@H]21	.	6	.	.	.	.
Cc1nnc(-c2cccc(C(F)(F)F)c2)nc1N1CCOCC1	4.3*	.	-2	1	1	1
C/C(=N\NC(=O)c1ccc(F)cc1)c1ccc(NC(=O)Cc2ccccc2)cc1	4.1*	26	-1	3	7	7
COc1cccc(N2CCN(C(=O)c3ccc4nc(N5CCC(C)CC5)sc4c3)CC2)c1	1	.	-1	1	12*	6
C[C@H](CO)N1C[C@H](C)[C@@H](CN(C)C(=O)C2CCC2)Oc2ncc(-c3ccc(F)cc3)cc2C1=O	.	3	.	.	.	.
CNc1cncc(-c2ccc(OC)c(OC)c2)n1	1	-7	3.4*	-1	11*	-6
COc1ccc(C)cc1-n1nc2ccccc2n1	0	6	-2	-1	2	-1
